# Active and inactive are the calls of the source.
# Test: CREB reporter modulators under forskolin, primary screen, cell-based, PC12, CRE-LacZ reporter, forskolin-stimulated (AID 1146);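 further: beta-galactosidase reporter signal reflecting CREB driven transcription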
# Conditions: luminescence, 4.5 h, higher = more signal, called active from +8 up or from −8 down
row,Structure (SMILES),z-score
1,CCC(CC)C(O)C1C=CC2C(=O)NC(=O)C2N1Nc1ccc(Cl)cc1Cl (stereo unspecified),-0.273 (inactive)
2,C=C(CCCC)/C(=C/C[C@@H](OC(=O)c1ccncc1)c1ccc(OCCO)cc1)c1cc(C(=O)OC)ccc1OC,1.99 (inactive)
3,CO[C@H]1O[C@H](CO)[C@@H](OC(=O)Nc2cccc(F)c2)[C@H](OC(=O)Nc2ccccc2)[C@@H]1OC(=O)Nc1ccccc1,-0.74 (inactive)
4,C=C(COC)C(=O)CC[C@@H](OC(C)=O)c1ccc(CO)o1,0.283 (inactive)
5,COC(=O)[C@H](Cc1ccccc1)N1CC2=C[C@@H](C3CC3)n3c(=O)n(C)c(=O)n3[C@H]2[C@@H]1[C@@H](O)Cc1ccccc1,-0.269 (inactive)
6,C=C[C@H](CO[Si](CC)(CC)CC)N(Cc1ccc(OC(C)=O)c(OC)c1)S(=O)(=O)c1ccc(Br)cc1,0.685 (inactive)
7,C=CCOC(=O)[C@H]1[C@@H]2C(=O)O[C@@H](c3ccccc3)[C@@H](c3ccccc3)N2[C@@H](c2ccc(OCCOC(=O)[C@H]3C[C@H]4C(=O)N[C@@H](CCCCNC(C)=O)C(=O)N4[C@H]3c3ccc(O)cc3)cc2)[C@]12C(=O)Nc1ccc(I)cc12,6.74 (inactive)
8,CC(C)C(O)C1C=CC2C(=O)NC(=O)C2N1Nc1ccc(Cl)cc1Cl (stereo unspecified),0.0675 (inactive)
9,COc1ccc([Si](C)(C)[C@H]2[C@H](CCO)O[C@@]3(C(=O)N(Cc4ccc(N(C=O)c5ccccc5)cc4)c4ccccc43)[C@@H]2C)cc1,-1.24 (inactive)
10,CC(C)C(O)C1C=CC2C(=O)N(c3ccccc3)C(=O)C2N1Nc1ccc([N+](=O)[O-])cc1 (stereo unspecified),-0.343 (inactive)
11,CC(C)C[C@@H]1NC(=O)[C@H](C(C)C)NC(=O)[C@@]23C(=O)N[C@@H](Cc4ccccc4)C2[C@H](C)[C@@]2(C)O[C@H]2C3/C=C/CC/C=C/CNC1=O (stereo partly specified),-1.23 (inactive)
12,CC1(C)[C@@H]2CC(C(O)C3C=CC4C(=O)N(c5ccccc5)C(=O)C4N3Nc3ccc([N+](=O)[O-])cc3)=C[C@H]1C2 (stereo partly specified),0.617 (inactive)
13,COc1ccccc1CN1C(=O)c2ccccc2[C@@]2(Cc3ccccc3N(CC(C)C)C2=O)[C@@H]1c1ccc(CO)cc1,0.462 (inactive)
14,CC1CC/C=C\[C@H]2OC34C=CCN(C(C)(C)C)C(=O)[C@H]3N(C(C)CO)C(=O)[C@@H]4C2C(=O)O1 (stereo partly specified),0.826 (inactive)
15,O=C(NCCO)C1=C[C@H](Oc2ccccc2I)[C@@H](O)[C@H](N(Cc2ccco2)C(=O)Cc2ccccc2)C1,0.603 (inactive)
16,CN(C)CCCC[C@@H]1NC(=O)[C@H]2C[C@@H](C(=O)NCCCCCCN)[C@@H](c3ccc(O)cc3)N2C1=O,-0.139 (inactive)
17,COC(=O)C(CC#Cc1ccc2c(c1)[C@]1(C(=O)N2)[C@H](c2ccc(OCCO)cc2)N2[C@H](c3ccccc3)[C@H](c3ccccc3)OC(=O)[C@H]2[C@@H]1C(=O)N1CCc2cc(OC)c(OC)cc2C1)C(=O)OC,2.19 (inactive)
18,[N-]=[N+]=Nc1ccccc1[C@H]1OC(c2ccc(OCCCO)cc2)=N[C@@]1(CCS(=O)(=O)c1ccccc1)C(N)=O,-1.12 (inactive)
19,COC(=O)[C@@]1(Cc2ccc(F)cc2)[C@H]2c3cc(C(=O)N(C)C)n(Cc4ccccc4)c3C[C@H]2CN1C(=O)c1ccccc1,1.42 (inactive)
20,COc1cc(COC(C)=O)ccc1OC(C)=O,68.7 (active)
21,CN1C(=O)C2C=CC(C(O)C#Cc3ccccc3)N(N3CCCCC3)C2C1=O (stereo unspecified),-0.516 (inactive)
22,NC(=O)NCC#Cc1ccc2c(c1)[C@]1(C(=O)N2)[C@H](C(N)=O)[C@H]2C(=O)O[C@H](c3ccccc3)[C@H](c3ccccc3)N2[C@@H]1c1ccc(O)cc1,-0.0696 (inactive)
23,CO[C@H]1O[C@H](CO)[C@@H](OC(=O)Nc2ccc(Oc3ccccc3)cc2)[C@H](OC(=O)Nc2ccc3c(c2)OCO3)[C@H]1OC(=O)Nc1ccc2c(c1)OCO2,-0.922 (inactive)
24,CC(C)NC(=O)[C@@H]1c2ccccc2C(=O)N(C2Cc3ccccc3C2)[C@H]1c1ccc(CO)cc1,-1.35 (inactive)
25,CCCc1cc2c(n1Cc1cc(F)cc(F)c1)C(C)C1CN(C(=O)c3ccccc3)C(C)(C(=O)OC)C21 (stereo unspecified),1.31 (inactive)
26,[N-]=[N+]=Nc1ccccc1[C@@H]1OC(c2ccc(OCCCO)cc2)=N[C@]1(CCS(=O)(=O)c1ccccc1)C(N)=O,-1.09 (inactive)

# Source: PubChem BioAssay
